We go through 22 compounds from PubChem BioAssay (NCI).

About 79,000 compounds went through this panel and 15% of them were active in at least one assay; those are over-represented in the sample as a whole. A number with no mark means an inactive call. Active and inactive are the calls of the source. Rule as the data show it: active = growth inhibition above about 70%; inactive = the rest. Where a SMILES comes first, the peptide text is derived from it. [ ]: non-standard residue; d: D form. The star is where a group is joined. ξ: configuration not given here. Cbz = O=C(OCc1ccccc1)*; ξT = CC(O)C(N)C(=O)O

A short description of assay [1]: NCI Yeast Anticancer Drug Screen. Data for the rad50 strain (AID 155).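 Also: 0% = growth of vehicle-only cultures of the same strain.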 The following applies: S. cerevisiae rad50 strain growth inhibition; at 50.0 µM; active compounds read high. Summed up: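 Yeast carrying a defined DNA repair defect were exposed to test compounds, and growth was compared with vehicle-treated controls to give percent inhibition.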
The nature of assay [2]: NCI Yeast Anticancer Drug Screen. Data for the mec2-1 strain (AID 157). To be noted: S. cerevisiae mec2-1 strain, at 50.0 µM, active compounds read high. Summed up:
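Yeast mec2-1 mutant treated with compound. Readout: growth inhibition vs vehicle controls.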

Assay [3] can be described thus: NCI Yeast Anticancer Drug Screen. Data for the sgs1 mgt1 strain (AID 161).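 Also: 0% = growth of cultures given vehicle only.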 To be noted: S. cerevisiae sgs1 mgt1 strain, at 50.0 µM, active compounds read high. In a few lines: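 Inhibition of yeast growth, normalised to vehicle-treated controls, is reported for a strain bearing genetic alterations in DNA damage repair.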
Assay [4] is described as follows: NCI Yeast Anticancer Drug Screen. Data for the cln2 rad14 strain (AID 165).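 Also: 0% = growth equal to vehicle treated cultures.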 To be noted: S. cerevisiae cln2 rad14 strain, at 50.0 µM, active compounds read high. Summed up:
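cln2 rad14 yeast strain; compound exposure; growth inhibition read vs vehicle controls.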

Assay [5] can be described thus: NCI Yeast Anticancer Drug Screen. Data for the bub3 strain (AID 167). The following applies: S. cerevisiae bub3 mutant strain, at 50.0 µM, active compounds read high. Summed up: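 Compounds were applied to a genetically altered yeast strain carrying a cell-cycle control defect. Growth inhibition was scored against vehicle-treated controls.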
Assay [6] can be described thus: NCI Yeast Anticancer Drug Screen. Data for the mlh1 rad18 strain (AID 175). To be noted: S. cerevisiae mlh1 rad18 strain growth inhibition; at 50.0 µM; active compounds read high. In a few lines: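 Yeast w/ defined DNA-repair lesions; compound exposure; growth vs vehicle controls → % inhibition.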

Regarding `CC1CCC(=N\O)/C(=N/O)C1` (configuration not stated), the growth inhibition in assay [1] is 5.9%; in assay [2] it was -19.3%; in assay [3], -21.9%; in assay [4] it was -12.1%; in assay [5], 0.65%; in assay [6], -5.3%.

For the compound `O=C(CCc1n[nH]c(=S)o1)Nc1ccccc1`, the growth inhibition was 18.4% in assay [1]; 17.4% in assay [2]; 30.4% in assay [3]; 15.8% in assay [4]; 14.1% in assay [5]; 35.3% in assay [6].

Turning to `Clc1cccc(C=NC23CC4CC(CC(C4)C2)C3)c1Cl`, the growth inhibition in assay [1] is -20.2%; in assay [2], -36.5%; in assay [3] it was -40.3%; in assay [4] it was -6%; in assay [5] it was -22.6%; in assay [6] it was -10.2%.

On to `CC1CCCCC(=O)N1` (configuration not stated), for which the growth inhibition in assay [1] was 11.6%; in assay [2] it was 13.4%; in assay [3], 27.7%; in assay [4], 5.1%; in assay [5], 18.6%; in assay [6] it was -1.35%.

Take `CCCCCCCCC1C(CCCCCCCC(=O)N(CC)CCCOCC)C2(Cl)C(Cl)=C(Cl)C1(Cl)C2(Cl)Cl` (configuration not stated): the growth inhibition in assay [1] is 3.45%; in assay [2], 4.65%; in assay [3], 13.9%; in assay [4] it was -10.6%; in assay [5] it was -6.35%; in assay [6] it was 16.4%.

With `CCCCCCCNc1nc(N)nc(Cl)n1`, the growth inhibition is -0.15% in assay [1]; -4.6% in assay [2]; 5.75% in assay [3]; 8.75% in assay [4]; -9.4% in assay [5]; 10.9% in assay [6].

Consider `CNC(=O)Nc1[nH]c(=O)ncc1Cl`, for which the growth inhibition was 6.45% in assay [1]; -0.35% in assay [2]; 8.95% in assay [3]; -5.1% in assay [4]; 16.2% in assay [5]; 5.2% in assay [6].

Turning to `O=C1NC(=O)C(c2ccc(Cl)cc2)N1` (configuration not stated), the growth inhibition was 0% in assay [1]; -10.8% in assay [2]; -6.3% in assay [3]; -5.3% in assay [4]; -3.75% in assay [5]; -15.2% in assay [6].

Consider `CC1CC(c2ccccc2)Nc2nc3ccccc3n21` (configuration not stated), for which the growth inhibition was 5.65% in assay [1]; 3.45% in assay [2]; -4.7% in assay [3]; 7.95% in assay [4]; 5.65% in assay [5]; -14.3% in assay [6].

As for `Cc1cccc(C)c1NC(=O)C(=O)C(C(=O)c1ccccc1-c1ccccc1)C1OC(=O)c2ccccc21` (configuration not stated), the growth inhibition in assay [1] was 26.6%; in assay [2], 15.4%; in assay [3], 12.2%; in assay [4], -29.6%; in assay [5], 2.2%; in assay [6], 23.6%.

Regarding `CC(C(=O)OCc1ccccc1)(c1ccco1)N1C(=O)OC(c2ccccc2)C1c1ccccc1` (configuration not stated), the growth inhibition was -4.35% in assay [1]; -3.5% in assay [2]; 4.55% in assay [3]; -3.5% in assay [4]; -17.1% in assay [5]; -23.1% in assay [6].

As to `CCOC(=O)c1ccc(NC(=O)Nc2cc(Cl)c(OC)cc2OC)cc1`, the growth inhibition in assay [1] was 75% (active); in assay [2], 90.7% (active); in assay [3], 94% (active); in assay [4] it was 91.8% (active); in assay [5], 76.1% (active); in assay [6] it was 85.8% (active).

For `CCOC(=O)CC[Si](CC)(CC)CC`, the growth inhibition in assay [1] is 0.25%; in assay [2] it was -13.8%; in assay [3], 1.7%; in assay [4], -28.5%; in assay [5], -15.3%; in assay [6], -1.45%.

In the case of `CC(O)C(NC(=O)CNC(=O)CNC(=O)OCc1ccccc1)C(=O)O` (stereo not drawn) (Cbz-Gly-Gly-[ξT]-OH), the growth inhibition is 7.2% in assay [1]; -3.25% in assay [2]; -2.45% in assay [3]; 16.4% in assay [4]; 6.65% in assay [5]; 3.05% in assay [6].

For `CN(C)c1ccc(C=Nc2cc(Cl)ccc2O)cc1`, the growth inhibition in assay [1] was 38.9%; in assay [2], 23.2%; in assay [3], 37.4%; in assay [4], -2.9%; in assay [5], 66%; in assay [6], 52.9%.

As to `NC(=O)NCc1ccc(CNC(N)=O)cc1`, the growth inhibition is 11.3% in assay [1]; 15.1% in assay [2]; -2.9% in assay [3]; -61.5% in assay [4]; 3.25% in assay [5]; 3.35% in assay [6].

For `Cc1ccc(OP2(Oc3ccc(C)cc3)=NP(Oc3ccc(C)cc3)(Oc3ccc(C)cc3)=NP(Oc3ccc(C)cc3)(Oc3ccc(C)cc3)=N2)cc1`, the growth inhibition in assay [1] was 10.6%; in assay [2] it was -4.15%; in assay [3], -17.6%; in assay [4], -4.5%; in assay [5], 2.7%; in assay [6], 0.4%.

Turning to `C/C(=N\NS(=O)(=O)c1ccc(N)cc1)c1ccc(C)cc1C`, the growth inhibition is -12.9% in assay [1]; -19.6% in assay [2]; 0.8% in assay [3]; -5.25% in assay [4]; -28.6% in assay [5]; -16.5% in assay [6].

For `COc1ccc(C(C)=O)c(C)c1OC`, the growth inhibition was 22.6% in assay [1]; 3.65% in assay [2]; 19.6% in assay [3]; 10.4% in assay [4]; -22.2% in assay [5]; 15.2% in assay [6].

`NC(CCCNc1nc(O)c(-c2ccccc2)c(=O)[nH]1)C(=O)O` (configuration not stated): the growth inhibition in assay [1] was -12.9%; in assay [2], -24.4%; in assay [3], -10.7%; in assay [4] it was -44%; in assay [5], -10.3%; in assay [6], -3.55%.

As for `CCOc1ccc(Cc2ccccc2)cc1`, the growth inhibition in assay [1] was -8.95%; in assay [2], -23.9%; in assay [3], -7%; in assay [4] it was 1.5%; in assay [5], -8.25%; in assay [6], -5.35%.

Turning to `C#CC(CCC)NC(C)(C)C` (configuration not stated), the growth inhibition in assay [1] was 31.7%; in assay [2], -13.9%; in assay [3] it was 7.35%; in assay [4], -10.8%; in assay [5], 1.95%; in assay [6], 21.3%.
